# Measurements published in the supplement of paper PMC9262897, “Low-cost anti-mycobacterial drug discovery using engineered E. coli” (Nature Communications, 2022).
# Structures can show the parent of a compound that is named as a salt. ± gives the standard deviation of the averaged measurements.
# Experiments:
# Assay in all cases: growth (OD600 after 10 h); higher = more growth (less inhibition)
# [1] = tested on: E. coli TESEC Alr+ wild-type control; conditions: compound 0.1 mM; raw OD600 reference: median of DMSO wells 0.241, cell-free background 0.041
# Experimental: (§1)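 TESEC Mtb Alr E. coli, or the Alr+ wild-type control, in 384-well plates with Prestwick library compounds at 0.1 mM and 1% DMSO, across arabinose induction levels of 1E3 to 1E7 nM. Growth is read as OD600 after 10 h at 37 °C in triplicate biological replicates.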
# [2] = tested on: E. coli TESEC Mtb Alr; conditions: compound 0.1 mM
# Experimental: as §1
# [3] = tested on: E. coli TESEC Mtb Asd; conditions: compound 0.1 mM
# Experimental: (§2)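 TESEC E. coli strains in which the native enzyme is deleted and replaced by arabinose-inducible Mtb Asd, DapB, CysH or TrpD, each grown in its selective medium. Strains were screened against the Prestwick library at 0.1 mM and 1% DMSO in 384-well format at low and high arabinose induction. Growth is read as OD600 after 10 h in triplicate.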
# [4] = tested on: E. coli TESEC Mtb DapB; conditions: compound 0.1 mM
# Experimental: as §2
# [5] = tested on: E. coli TESEC Mtb Alr; conditions: compound 0.1 mM; remark: listed apart in the source
# Experimental: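 TESEC Mtb Alr E. coli (ΔaraC ΔtolC ΔentC Δalr ΔdadX, arabinose-inducible Mtb Alr) or the Alr+ wild-type control strain, grown in defined M9-fructose medium without D-alanine in 96-well plates with Prestwick library compounds at 0.1 mM and 1% DMSO. Low Alr induction is 0.1 µM arabinose and high induction is 10 mM arabinose.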
# [6] = arabinose 1000 nM, raw OD600 reference: median of DMSO wells 0.294, cell-free background 0.041
# [7] = arabinose 10000 nM, raw OD600 reference: median of DMSO wells 0.264, cell-free background 0.041
# [8] = arabinose 100000 nM, raw OD600 reference: median of DMSO wells 0.201, cell-free background 0.041
# [9] = arabinose 1000000 nM, raw OD600 reference: median of DMSO wells 0.193, cell-free background 0.041
# [10] = arabinose 10000000 nM, raw OD600 reference: median of DMSO wells 0.146, cell-free background 0.041
# [11] = arabinose induction (level): High, raw OD600 reference: median of DMSO wells 0.331, cell-free background 0.041
# [12] = arabinose induction (level): Low, raw OD600 reference: median of DMSO wells 0.417, cell-free background 0.041
# [13] = arabinose induction (level): High, raw OD600 reference: median of DMSO wells […], cell-free background 0.041
# [14] = arabinose induction (level): Low, raw OD600 reference: median of DMSO wells 0.227, cell-free background 0.041
# [15] = arabinose 100 nM, raw OD600 reference: median of DMSO wells 0.413, cell-free background 0.052
# [16] = arabinose 10000000 nM, raw OD600 reference: median of DMSO wells […], cell-free background 0.052
compound,measurement,setting,value
CS(=O)(=O)Nc1ccc([N+](=O)[O-])cc1Oc1ccccc1 [Nimesulide],growth,[1],0.1929 ± 0.00095
same,growth,[2]; [6],0.206 ± 0.0095
same,growth,[2]; [7],0.247 ± 0.0073
same,growth,[2]; [8],0.149 ± 0.0051
same,growth,[2]; [9],0.137 ± 0.0025
same,growth,[2]; [10],0.139 ± 0.0087
same,growth,[3]; [11],0.272 ± 0.088
same,growth,[3]; [12],0.329 ± 0.056
same,growth,[4]; [13],0.201 ± 0.0065
same,growth,[4]; [14],0.248 ± 0.091
same,growth,[5]; [15],0.359 ± 0.026
same,growth,[5]; [16],0.286 ± 0.01
O=C(N[C@H](CO)[C@H](O)c1ccc([N+](=O)[O-])cc1)C(Cl)Cl [Chloramphenicol],growth,[1],0.0406 ± 0.00026
same,growth,[2]; [6],0.03953 ± 0.00031
same,growth,[2]; [7],0.0391 ± 0.00017
same,growth,[2]; [8],0.0408 ± 0.00053
same,growth,[2]; [9],0.03907 ± 0.00015
same,growth,[2]; [10],0.0407 ± 0.00064
same,growth,[3]; [11],0.0519 ± 0.00067
same,growth,[3]; [12],0.0522 ± 0.0019
same,growth,[4]; [13],0.0496 ± 0.00061
same,growth,[4]; [14],0.0578 ± 0.015
same,growth,[5]; [15],0.0561 ± 0.0036
same,growth,[5]; [16],0.0533 ± 0.003
Clc1cnccn1 [2-Chloropyrazine],growth,[1],0.241 ± 0.011
same,growth,[2]; [6],0.03733 ± 0.00025
same,growth,[2]; [7],0.0408 ± 0.0011
same,growth,[2]; [8],0.11 ± 0.0059
same,growth,[2]; [9],0.112 ± 0.0027
same,growth,[2]; [10],0.196 ± 0.0073
same,growth,[3]; [11],0.245 ± 0.034
same,growth,[3]; [12],0.307 ± 0.049
same,growth,[4]; [13],0.231 ± 0.013
same,growth,[4]; [14],0.254 ± 0.025
same,growth,[5]; [15],0.4217 ± 0.0015
same,growth,[5]; [16],0.325 ± 0.0083
CC[N+](C)(CC)CCC[n+]1c(-c2ccccc2)c2cc(N)ccc2c2ccc(N)cc21 [Propidium iodide],growth,[1],0.0949 ± 0.011
same,growth,[2]; [6],0.135 ± 0.023
same,growth,[2]; [7],0.116 ± 0.028
same,growth,[2]; [8],0.15 ± 0.02
same,growth,[2]; [9],0.0816 ± 0.0028
same,growth,[2]; [10],0.0888 ± 0.012
same,growth,[3]; [11],0.0925 ± 0.0048
same,growth,[3]; [12],0.0953 ± 0.0048
same,growth,[4]; [13],0.137 ± 0.027
same,growth,[4]; [14],0.111 ± 0.021
same,growth,[5]; [15],0.221 ± 0.13
same,growth,[5]; [16],0.0665 ± 0.0008
CN1CCOC(c2ccccc2)c2ccccc2C1 (stereo unspecified) [Nefopam hydrochloride],growth,[1],0.218 ± 0.0081
same,growth,[2]; [6],0.294 ± 0.0068
same,growth,[2]; [7],0.263 ± 0.003
same,growth,[2]; [8],0.185 ± 0.012
same,growth,[2]; [9],0.157 ± 0.0087
same,growth,[2]; [10],0.157 ± 0.0035
same,growth,[3]; [11],0.187 ± 0.03
same,growth,[3]; [12],0.401 ± 0.045
same,growth,[4]; [13],0.186 ± 0.006
same,growth,[4]; [14],0.243 ± 0.036
same,growth,[5]; [15],0.413 ± 0.014
same,growth,[5]; [16],0.327 ± 0.021
CC(C)(C)NC(=O)[C@H]1CC[C@H]2[C@@H]3CC[C@H]4NC(=O)C=C[C@]4(C)[C@H]3CC[C@]12C [Finasteride],growth,[1],0.121 ± 0.003
same,growth,[2]; [6],0.201 ± 0.015
same,growth,[2]; [7],0.201 ± 0.0065
same,growth,[2]; [8],0.133 ± 0.0022
same,growth,[2]; [9],0.0954 ± 0.00085
same,growth,[2]; [10],0.144 ± 0.0043
same,growth,[3]; [11],0.308 ± 0.064
same,growth,[3]; [12],0.268 ± 0.064
same,growth,[4]; [13],0.183 ± 0.0049
same,growth,[4]; [14],0.228 ± 0.006
same,growth,[5]; [15],0.366 ± 0.022
same,growth,[5]; [16],0.182 ± 0.03
C=CC(N)CCC(=O)O (stereo unspecified) [Vigabatrin],growth,[1],0.239 ± 0.005
same,growth,[2]; [6],0.279 ± 0.014
same,growth,[2]; [7],0.278 ± 0.0034
same,growth,[2]; [8],0.213 ± 0.013
same,growth,[2]; [9],0.191 ± 0.0036
same,growth,[2]; [10],0.148 ± 0.0044
same,growth,[3]; [11],0.313 ± 0.06
same,growth,[3]; [12],0.389 ± 0.089
same,growth,[4]; [13],0.174 ± 0.0095
same,growth,[4]; [14],0.192 ± 0.014
same,growth,[5]; [15],0.411 ± 0.014
same,growth,[5]; [16],0.361 ± 0.046
Oc1ccc(OCc2ccccc2)cc1 [Monobenzone],growth,[1],0.176 ± 0.0053
same,growth,[2]; [6],0.213 ± 0.017
same,growth,[2]; [7],0.249 ± 0.011
same,growth,[2]; [8],0.169 ± 0.004
same,growth,[2]; [9],0.134 ± 0.0036
same,growth,[2]; [10],0.161 ± 0.0038
same,growth,[3]; [11],0.314 ± 0.099
same,growth,[3]; [12],0.325 ± 0.025
same,growth,[4]; [13],0.2 ± 0.0057
same,growth,[4]; [14],0.21 ± 0.017
same,growth,[5]; [15],0.395 ± 0.019
same,growth,[5]; [16],0.304 ± 0.018
O=C(NCC(O)CO)c1c(I)c(C(=O)NCC(O)CO)c(I)c(N(CCO)C(=O)CO)c1I (stereo unspecified) [Ioversol],growth,[1],0.257 ± 0.0068
same,growth,[2]; [6],0.308 ± 0.017
same,growth,[2]; [7],0.288 ± 0.013
same,growth,[2]; [8],0.208 ± 0.015
same,growth,[2]; [9],0.192 ± 0.0057
same,growth,[2]; [10],0.169 ± 0.0037
same,growth,[3]; [11],0.477 ± 0.014
same,growth,[3]; [12],0.46 ± 0.019
same,growth,[4]; [13],0.202 ± 0.015
same,growth,[4]; [14],0.256 ± 0.028
same,growth,[5]; [15],0.408 ± 0.015
same,growth,[5]; [16],0.362 ± 0.017
Clc1ccc(CCC(Cn2ccnc2)Sc2c(Cl)cccc2Cl)cc1 (stereo unspecified) [Butoconazole nitrate],growth,[1],0.0548 ± 0.0082
same,growth,[2]; [6],0.0578 ± 0.0014
same,growth,[2]; [7],0.066 ± 0.0018
same,growth,[2]; [8],0.0622 ± 0.00087
same,growth,[2]; [9],0.0664 ± 0.00089
same,growth,[2]; [10],0.0514 ± 0.0014
same,growth,[3]; [11],0.0629 ± 0.00052
same,growth,[3]; [12],0.0669 ± 0.0063
same,growth,[4]; [13],0.0705 ± 0.0052
same,growth,[4]; [14],0.0712 ± 0.0093
same,growth,[5]; [15],0.1 ± 0.057
same,growth,[5]; [16],0.115 ± 0.013
CC#C[C@]1(O)CC[C@H]2[C@@H]3CCC4=CC(=O)CCC4=C3[C@@H](c3ccc(N(C)C)cc3)C[C@@]21C [Mifepristone],growth,[1],0.142 ± 0.0098
same,growth,[2]; [6],0.181 ± 0.013
same,growth,[2]; [7],0.207 ± 0.016
same,growth,[2]; [8],0.138 ± 0.0049
same,growth,[2]; [9],0.0733 ± 0.003
same,growth,[2]; [10],0.1374 ± 0.00076
same,growth,[3]; [11],0.241 ± 0.077
same,growth,[3]; [12],0.216 ± 0.015
same,growth,[4]; [13],0.199 ± 0.0078
same,growth,[4]; [14],0.236 ± 0.013
same,growth,[5]; [15],0.411 ± 0.009
same,growth,[5]; [16],0.116 ± 0.012
Cc1ccc(C(=O)c2cc(O)c(O)c([N+](=O)[O-])c2)cc1 [Tolcapone],growth,[1],0.04277 ± 0.00032
same,growth,[2]; [6],0.0471 ± 0.0057
same,growth,[2]; [7],0.04323 ± 0.00038
same,growth,[2]; [8],0.0445 ± 0.00061
same,growth,[2]; [9],0.04313 ± 0.00042
same,growth,[2]; [10],0.0485 ± 0.00089
same,growth,[3]; [11],0.0527 ± 0.0018
same,growth,[3]; [12],0.0521 ± 0.0091
same,growth,[4]; [13],0.0526
same,growth,[4]; [14],0.0557 ± 0.0019
same,growth,[5]; [15],0.0574 ± 0.0008
same,growth,[5]; [16],0.0554 ± 0.00035
CC1(C)[C@@H](OC(=O)CCC(=O)O)CC[C@]2(C)[C@H]3C(=O)C=C4[C@@H]5C[C@@](C)(C(=O)O)CC[C@]5(C)CC[C@@]4(C)[C@]3(C)CC[C@@H]12 [Carbenoxolone disodium salt],growth,[1],0.248 ± 0.007
same,growth,[2]; [6],0.275 ± 0.004
same,growth,[2]; [7],0.2609 ± 0.0019
same,growth,[2]; [8],0.319 ± 0.0044
same,growth,[2]; [9],0.213 ± 0.0028
same,growth,[2]; [10],0.201 ± 0.0016
same,growth,[3]; [11],0.325 ± 0.15
same,growth,[3]; [12],0.251 ± 0.006
same,growth,[4]; [13],0.196 ± 0.018
same,growth,[4]; [14],0.225 ± 0.012
same,growth,[5]; [15],0.405 ± 0.019
same,growth,[5]; [16],0.37 ± 0.0045
